Inconclusive results are not listed. Calls of active or inactive are those of the source. Unless noted, calls come from the whole dose curve; as a rule, active = well fitted curve in the direction sought with a large enough effect in the repeat runs; inconclusive = weak or mixed curves; inactive = no such curve, though single readings can be large; an effect the other way counts as inactive or inconclusive.
Tests used:
[1] = A CellTox Green Cytotoxicity Assay to monitor cytotoxicity in HEK293 cells - 32 hour (AID 1224881); note: nearly all actives have a fitted effect of over 40% in size
How it was run: (§1)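 Dead-cell fluorescence measured kinetically: asymmetric cyanine dye, HEK293, 600 cells/well, 5 h settle, 23 nL cpd/DMSO, 37 C, reads 0–40 h every 8 h.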

[2] = A CellTox Green Cytotoxicity Assay to monitor cytotoxicity in HepG2 cells - 0 hour (AID 1224882); note: nearly all actives have a fitted effect of over 35% in size
How it was run: (§2)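 First, HepG2 cells (600/well) mixed with reagent were plated; second, after 5 h at 37 C they received compounds via pintool; third, fluorescence was measured at 0 h through 40 h at 8 h intervals.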

[3] = A CellTox Green Cytotoxicity Assay to monitor cytotoxicity in HepG2 cells - 32 hour (AID 1224883); note: nearly all actives have a fitted effect of over 50% in size
How it was run: as §2

[4] = A CellTox Green Cytotoxicity Assay to monitor cytotoxicity in HEK293 cells - 8 hour (AID 1224884); note: nearly all actives have a fitted effect of over 35% in size
How it was run: as §1

[5] = qHTS RealTime-Glo MT Cell Viability Assay in HepG2 cells - 16 hour (AID 1224885); note: nearly all actives have a fitted effect of over 50% in size
How it was run: (§3)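 HepG2 suspension premixed with RealTime-Glo reagents is plated at 600 cells per well and left 5 h at 37 C/5% CO2. Compounds in DMSO then go in, and bioluminescence reflecting viable cell number is recorded over 40 h.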

[6] = qHTS RealTime-Glo MT Cell Viability Assay in HEK293 cells - 24 hour (AID 1224886); note: top concentration of the series differs between compounds; nearly all actives have a fitted effect of over 50% in size
How it was run: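 Reads taken at 0, 8, 16, 24, 32 and 40 h from the same wells. HEK293 cells (600/well) carried RealTime-Glo reagents from seeding, with compound added after a 5 h settle at 37 C.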

[7] = qHTS RealTime-Glo MT Cell Viability Assay in HEK293 cells - 8 hour (AID 1224887); note: top concentration of the series differs between compounds; nearly all actives have a fitted effect of over 50% in size
How it was run: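 600 HEK293 cells per well, dispensed already mixed with RealTime-Glo MT reagents. Compound dosing came 5 h later. The same wells were read for luminescence at 0, 8, 16, 24, 32 and 40 h of exposure at 37 C.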

[8] = A CellTox Green Cytotoxicity Assay to monitor cytotoxicity in HEK293 cells - 16 hour (AID 1224888); note: nearly all actives have a fitted effect of over 35% in size
How it was run: as §1

[9] = qHTS RealTime-Glo MT Cell Viability Assay in HepG2 cells - 0 hour (AID 1224889); note: nearly all actives have a fitted effect of over 50% in size
How it was run: as §3

[10] = A CellTox Green Cytotoxicity Assay to monitor cytotoxicity in HepG2 cells - 8 hour (AID 1224890); note: nearly all actives have a fitted effect of over 45% in size
How it was run: as §2

[11] = qHTS assay to identify small molecule antagonists of the estrogen receptor alpha (ER-alpha) signaling pathway using the BG1 cell line in the presence of 0.1 nM 17-beta-estradiol - cell viability counter screen (AID 1259241); note: nearly all actives have a fitted effect of over 40% in size
How it was run: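 Following 5 days in phenol red-free medium with charcoal-stripped serum, VM7Luc4E2 cells received test compounds alongside 0.1 nM 17beta-estradiol (final) at 37C for 22 hr. Live cells were then quantified via protease-substrate fluorescence.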

[12] = qHTS assay to identify small molecule antagonists of the androgen receptor (AR) signaling pathway using the MDA cell line in the presence of 0.5 nM R1881 - cell viability counter screen (AID 1259242); note: nearly all actives have a fitted effect of over 45% in size
How it was run: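 qHTS format. MDA-kb2 (MMTV-luc, AR/GR responsive) + cpd + 0.5 nM R1881 final, 16 hr 37C/0% CO2 → CellTiter-Fluor 30 min → fluorescence intensity.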

[13] = target: Androgen receptor (Homo sapiens) (UniProt P10275); assay: qHTS assay to identify small molecule antagonists of the androgen receptor (AR) signaling pathway using the MDA cell line in the presence of 0.5 nM R1881 (AID 1259243); note: nearly all actives have a fitted effect of over 50% in size
How it was run: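 Antagonist mode quantitative HTS in MDA-kb2 MMTV-luciferase cells, agonist R1881 at 0.5 nM final, 16 hr exposure at 37C and 0% CO2, luminescent detection.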

[14] = target: Estrogen receptor (Homo sapiens) (UniProt P03372); assay: qHTS assay to identify small molecule antagonists of the estrogen receptor alpha (ER-alpha) signaling pathway using the BG1 cell line in the presence of 0.1 nM 17-beta-estradiol (AID 1259244); note: nearly all actives have a fitted effect of over 50% in size
How it was run: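 Reporter is a stably transfected luciferase under four estrogen responsive elements in VM7Luc4E2 cells expressing native full-length ER-alpha; inhibition of 0.1 nM (final) 17beta-estradiol-driven signal over 22 h is read by luminescence.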

[15] = qHTS assay to identify small molecule HDAC inhibitors (AID 1259364);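 note: wild-type HCT-116 cells with endogenous class I/II HDAC activity; top concentration of the series differs between compounds; nearly all actives have a fitted effect of over 45% in size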
How it was run: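 Quantitative high-throughput format: overnight-seeded HCT-116 cells got compounds for 2 hr at 37C; HDAC-Glo I/II reagent added, 30 min RT, luminescence measured.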

[16] = qHTS assay to identify small molecule HDAC inhibitors - cell viability counter screen (AID 1259365)
How it was run: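 HCT-116 wild-type, overnight attachment; 2hr drug exposure, 37C; CellTiter-Glo luminescent ATP readout after 30min RT.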

[17] = qHTS assay to identify small molecule agonists of the sonic hedgehog signaling (Shh) pathway - cell viability counter screen (AID 1259366); note: nearly all actives have a fitted effect of over 50% in size
How it was run: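 Compounds in DMSO were pin-transferred onto 3T3 Gli1-Luc cells that had settled 4hr; plates then stood 24hr at 37C and 5% CO2. One hour before the end, CellTiter-Fluor was added and fluorescence recorded.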

[18] = qHTS assay to identify small molecule antagonists of the sonic hedgehog signaling (Shh) pathway - cell viability counter screen (AID 1259367); note: nearly all actives have a fitted effect of over 55% in size
How it was run: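 CellTiter-Fluor signal in conditioned medium-stimulated 3T3 Gli1-Luc cells, 23 hr compound exposure, 37C.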

[19] = qHTS assay to identify small molecule agonists of the sonic hedgehog signaling (Shh) pathway (AID 1259368; calls by dose curve;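 note: NIH/3T3-derived 3T3Gli1-Luc cells carrying a stable Gli1-driven firefly luciferase reporter; series mostly up to about 92 µM; nearly all actives have a fitted effect of over 15% in size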)
How it was run: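 Quantitative high-throughput format using a Gli1-driven firefly luciferase reporter line derived from NIH/3T3 cells. After a 24 hr compound treatment at 37 C and 5% CO2, luminescence reported Gli1 response element activity.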

[20] = qHTS assay to identify small molecule phospholipidosis (PLD) inducers (AID 1259344; active = well fitted curve in the direction sought with a large enough effect; an effect the other way counts as inactive or inconclusive)
How it was run: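 Accumulated phospholipid, stained red by LipidTOX during 24 h compound treatment of HepG2 cells at 37 C, is quantified from images as pit number and intensity, normalised per cell using Hoechst-stained nuclei.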

Measured: Potency

Sequence of Estrogen receptor (Homo sapiens) (P03372 whole entry, looked up): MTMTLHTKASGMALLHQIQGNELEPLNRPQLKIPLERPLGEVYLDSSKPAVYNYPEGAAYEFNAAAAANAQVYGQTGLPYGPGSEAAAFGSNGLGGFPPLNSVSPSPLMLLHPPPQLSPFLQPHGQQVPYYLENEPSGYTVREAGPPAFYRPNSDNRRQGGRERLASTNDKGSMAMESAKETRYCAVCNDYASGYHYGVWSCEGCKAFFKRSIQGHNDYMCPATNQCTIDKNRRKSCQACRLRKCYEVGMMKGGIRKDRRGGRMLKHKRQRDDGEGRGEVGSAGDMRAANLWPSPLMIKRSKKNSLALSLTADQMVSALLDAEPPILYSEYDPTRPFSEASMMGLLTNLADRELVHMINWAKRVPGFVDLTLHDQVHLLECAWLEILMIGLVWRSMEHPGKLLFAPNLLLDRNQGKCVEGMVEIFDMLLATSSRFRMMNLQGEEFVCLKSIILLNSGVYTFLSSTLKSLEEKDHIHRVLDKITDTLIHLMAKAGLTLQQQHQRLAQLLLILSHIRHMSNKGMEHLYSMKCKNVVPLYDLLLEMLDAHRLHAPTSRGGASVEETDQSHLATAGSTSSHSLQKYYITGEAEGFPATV
Sequence of Androgen receptor (Homo sapiens) (P10275 whole entry, looked up): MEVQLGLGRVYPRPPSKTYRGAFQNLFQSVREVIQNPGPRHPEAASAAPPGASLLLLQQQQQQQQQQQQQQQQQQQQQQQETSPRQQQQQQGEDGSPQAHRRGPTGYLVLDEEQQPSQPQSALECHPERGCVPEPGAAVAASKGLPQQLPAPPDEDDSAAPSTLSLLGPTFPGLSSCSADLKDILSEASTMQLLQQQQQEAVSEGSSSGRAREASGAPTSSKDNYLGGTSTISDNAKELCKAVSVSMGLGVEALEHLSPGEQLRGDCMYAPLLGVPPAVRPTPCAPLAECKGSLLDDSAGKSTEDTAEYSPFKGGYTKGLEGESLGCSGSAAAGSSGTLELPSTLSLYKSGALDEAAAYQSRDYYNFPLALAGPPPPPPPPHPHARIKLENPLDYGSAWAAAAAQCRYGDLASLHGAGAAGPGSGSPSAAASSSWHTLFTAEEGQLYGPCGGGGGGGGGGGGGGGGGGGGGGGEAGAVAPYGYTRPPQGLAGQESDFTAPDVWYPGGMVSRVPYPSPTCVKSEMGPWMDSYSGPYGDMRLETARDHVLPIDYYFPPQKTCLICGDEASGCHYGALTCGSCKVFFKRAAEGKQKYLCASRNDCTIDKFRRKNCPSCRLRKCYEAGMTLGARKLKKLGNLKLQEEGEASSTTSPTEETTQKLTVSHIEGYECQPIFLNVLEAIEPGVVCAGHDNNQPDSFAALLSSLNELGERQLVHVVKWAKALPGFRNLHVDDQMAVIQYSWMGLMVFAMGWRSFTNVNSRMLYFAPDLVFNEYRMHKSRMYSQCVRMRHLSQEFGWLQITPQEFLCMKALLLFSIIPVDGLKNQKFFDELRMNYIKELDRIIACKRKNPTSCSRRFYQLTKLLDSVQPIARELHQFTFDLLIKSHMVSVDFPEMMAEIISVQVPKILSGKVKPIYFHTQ

O=C(O)c1ccc(=O)[nH]c1
not listed: [20]
inactive: all other assays above

CCCC(C)(COC(N)=O)COC(=O)NC(C)C (stereo not given)
not listed: [13]
inactive: all other assays above

COc1cc(CC#N)cc(OC)c1OC
not listed: [20]
inactive: all other assays above

O=C(Cl)OCCOCCOC(=O)Cl
not listed: [16] | [20]
inactive: all other assays above

C[N+](C)(C)CC1CO1 (stereo not given)
not listed: [20]
inactive: all other assays above

CN1CC[C@]23c4c5ccc(O)c4O[C@H]2[C@@H](O)CC[C@H]3[C@H]1C5
not listed: [13]
inactive: all other assays above

COCc1cnc(C2=NC(C)(C(C)C)C(=O)N2)c(C(=O)O)c1 (stereo not given)
not listed: [14] | [16] | [20]
inactive: all other assays above
